# Activity calls are given as the source filed them. Unless noted, no rule for the calls is given here.
# Columns and labels:
# [1] = compounds binding Alexa647 anti-His antibody – biochemical, small-molecule microarray, 635 nm fluorescence, artefact control for SMM control protein annotation, primary screen (AID 1128); settings: higher = more signal;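 also: score merges feature fluorescence with signal-to-noise for each printed compound spot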
# [2] = test system: Human papillomavirus type 1a E7 protein (residues 1-88); assay: HPV1a E7 small-molecule binders, primary screen, biochemical, small-molecule microarray, residues 1-88, 635 nm (AID 1129); settings: small-molecule microarray binding, fluorescence 635 nm; higher = more signal
# [3] = target: Focal adhesion kinase 1 (Homo sapiens) (UniProt Q05397); assay: PTK2 protein binding on printed compound slides – biochemical, small-molecule microarray, 635/667 nm fluorescence, BSA, DTT, primary screen (AID 1130); settings: 635 nm fluorescence, higher = more signal;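 also: composite of spot emission at 667 nm and signal to noise over triplicate slides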
# Chain of Focal adhesion kinase 1 (Homo sapiens) (Q05397 whole entry, looked up): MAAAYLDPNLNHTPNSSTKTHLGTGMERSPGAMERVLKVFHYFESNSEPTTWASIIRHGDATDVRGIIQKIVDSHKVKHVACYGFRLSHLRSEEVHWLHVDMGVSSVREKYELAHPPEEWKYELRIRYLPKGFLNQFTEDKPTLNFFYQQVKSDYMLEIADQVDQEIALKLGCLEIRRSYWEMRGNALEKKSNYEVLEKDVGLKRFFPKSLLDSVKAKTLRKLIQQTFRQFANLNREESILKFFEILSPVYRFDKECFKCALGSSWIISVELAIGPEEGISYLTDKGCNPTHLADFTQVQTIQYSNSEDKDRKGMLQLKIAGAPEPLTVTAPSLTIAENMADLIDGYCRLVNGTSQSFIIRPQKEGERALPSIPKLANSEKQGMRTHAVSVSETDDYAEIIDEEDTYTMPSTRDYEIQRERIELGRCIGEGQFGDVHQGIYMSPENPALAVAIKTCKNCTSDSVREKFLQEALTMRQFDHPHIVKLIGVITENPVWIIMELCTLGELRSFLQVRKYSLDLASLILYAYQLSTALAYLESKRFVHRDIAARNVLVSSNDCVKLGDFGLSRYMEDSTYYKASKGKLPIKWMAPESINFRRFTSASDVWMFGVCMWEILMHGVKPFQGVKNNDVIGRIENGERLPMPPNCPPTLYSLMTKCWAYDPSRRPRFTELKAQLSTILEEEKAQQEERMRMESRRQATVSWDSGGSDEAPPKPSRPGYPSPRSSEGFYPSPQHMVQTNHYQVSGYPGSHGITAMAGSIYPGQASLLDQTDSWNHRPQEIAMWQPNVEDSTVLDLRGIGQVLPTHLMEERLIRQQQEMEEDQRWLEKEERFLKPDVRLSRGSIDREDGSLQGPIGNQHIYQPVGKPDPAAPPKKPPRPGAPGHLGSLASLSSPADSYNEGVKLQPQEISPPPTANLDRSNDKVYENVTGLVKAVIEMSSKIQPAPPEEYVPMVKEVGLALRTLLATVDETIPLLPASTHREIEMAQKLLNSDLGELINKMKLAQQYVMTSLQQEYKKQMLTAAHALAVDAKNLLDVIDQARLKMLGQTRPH
# [4] = test system: Fibrinogen (Alexa647-labelled); assay: Alexa647-fibrinogen binding to printed small molecules – biochemical, small-molecule microarray, 635/667 nm fluorescence, artefact control for SMM control-protein annotation, profiling panel (AID 1131); settings: fibrinogen-A647 binding fluorescence, higher = more signal;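 also: z-score merges 667 nm fluorescence with per-spot signal-to-noise over triplicate slides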
# [5] = target: Follistatin (Homo sapiens) (UniProt P19883); assay: FST protein binding to printed compounds – biochemical, small-molecule microarray, 635/667 nm fluorescence, primary screen (AID 1132); settings: 635 nm fluorescence, higher = more signal
# Chain of Follistatin (Homo sapiens) (P19883 whole entry, looked up): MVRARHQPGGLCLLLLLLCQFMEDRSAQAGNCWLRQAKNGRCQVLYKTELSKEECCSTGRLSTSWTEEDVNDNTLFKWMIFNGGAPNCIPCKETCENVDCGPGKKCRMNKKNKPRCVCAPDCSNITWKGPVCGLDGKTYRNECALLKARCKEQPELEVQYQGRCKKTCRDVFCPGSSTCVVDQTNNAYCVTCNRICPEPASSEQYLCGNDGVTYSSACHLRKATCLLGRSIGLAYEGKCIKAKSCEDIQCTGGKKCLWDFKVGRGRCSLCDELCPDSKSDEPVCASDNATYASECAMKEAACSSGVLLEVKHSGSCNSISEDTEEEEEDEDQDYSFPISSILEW
# [6] = target: Fibroblast growth factor 2 (Homo sapiens) (UniProt P09038); assay: basic fibroblast growth factor binding to printed compounds – biochemical, small-molecule microarray, 635/667 nm fluorescence, primary screen (AID 1133); settings: FGF2, fluorescence 635/667, higher = more signal
# Chain of Fibroblast growth factor 2 (Homo sapiens) (P09038 whole entry, looked up): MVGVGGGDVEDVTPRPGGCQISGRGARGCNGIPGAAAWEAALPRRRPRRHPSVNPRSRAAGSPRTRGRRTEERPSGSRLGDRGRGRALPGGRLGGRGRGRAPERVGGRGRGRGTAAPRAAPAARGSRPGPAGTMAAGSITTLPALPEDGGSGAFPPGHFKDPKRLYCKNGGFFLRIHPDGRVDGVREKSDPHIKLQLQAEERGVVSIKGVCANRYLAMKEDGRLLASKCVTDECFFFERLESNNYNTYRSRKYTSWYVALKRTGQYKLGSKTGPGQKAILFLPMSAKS
# [7] = JC-1 mitochondrial potential readout, lung cancer cells – cell-based, A549, JC-1 fluorescence, basal, 24 h, 100 nL, profiling panel (AID 1138); settings: higher = more signal;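 also: A549 lung adenocarcinoma cells under basal conditions with no added stimulus; test concentration not given here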
# [8] = test system: Lefty1; assay: Lefty1 protein binding to printed compounds – biochemical, small-molecule microarray, 635/667 nm fluorescence, primary screen (AID 1139); settings: fluorescence 635/667, higher = more signal
# [9] = test system: wheat germ agglutinin (Triticum aestivum), Alexa647-labelled; assay: Alexa647-WGA lectin binding to printed small molecules – biochemical, small-molecule microarray, 635/667 nm fluorescence, artefact control for SMM control-protein annotation, profiling panel (AID 1140); settings: WGA-A647 binding, 635 nm fluorescence, higher = more signal;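 also: score merges 667 nm feature emission with signal to noise over triplicate slides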
# [10] = target: Luciferin 4-monooxygenase (Photinus pyralis) (UniProt P08659); assay: inhibition of purified Photinus pyralis luciferase – biochemical, luminescence, purified enzyme, 2006 set, primary screen (AID 1141); settings: purified firefly luciferase, SteadyGlo luminescence, 30 min; higher = more signal, called active from +8 up or from −8 down;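 also: cell-free assay with purified firefly luciferase at 100 ng per well in PBS; test concentration not given here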
# Chain of Luciferin 4-monooxygenase (Photinus pyralis) (P08659 whole entry, looked up): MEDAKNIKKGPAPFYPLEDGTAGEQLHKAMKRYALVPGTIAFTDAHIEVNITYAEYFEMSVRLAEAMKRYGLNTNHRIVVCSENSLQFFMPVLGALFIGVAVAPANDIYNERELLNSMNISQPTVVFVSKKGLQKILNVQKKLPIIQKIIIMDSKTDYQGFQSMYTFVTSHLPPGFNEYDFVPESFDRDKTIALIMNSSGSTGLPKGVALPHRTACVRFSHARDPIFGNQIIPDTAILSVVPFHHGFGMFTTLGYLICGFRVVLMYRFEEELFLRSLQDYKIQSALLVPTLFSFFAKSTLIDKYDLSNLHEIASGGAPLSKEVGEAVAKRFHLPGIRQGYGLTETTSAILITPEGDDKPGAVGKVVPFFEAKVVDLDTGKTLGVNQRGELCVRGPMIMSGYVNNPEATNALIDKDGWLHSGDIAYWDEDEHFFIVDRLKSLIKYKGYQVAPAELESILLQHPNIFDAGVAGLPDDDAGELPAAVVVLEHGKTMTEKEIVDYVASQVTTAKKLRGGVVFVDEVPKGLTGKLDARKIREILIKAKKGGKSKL
# [11] = test system: Wnt5a (protein binding on small-molecule microarray); assay: small molecules binding Wnt5a protein – biophysical, small-molecule microarray, 635/667 nm fluorescence, primary screen (AID 1142); settings: 635 nm fluorescence, higher = more signal;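 also: fluorescence read at 667 nm with signal to noise per printed feature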
# [12] = ATP-based viability of Huh7 replicon cells – cell-based, CellTiter-Glo luminescence, basal, 48 h, cytotoxicity control for HCV replication inhibitor project, primary screen (AID 1143); settings: higher = more signal, called active from +8 up or from −8 down;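 also: Huh7 hepatoma cells carrying a hepatitis C replication reporter with no stimulus; test concentration not given here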
# [13] = Pseudomonas biofilm growth suppression – PAO1 strain, BacTiter-Glo luminescence, LB-PBS, primary screen (AID 1144); settings: P. aeruginosa PAO1 biofilm, 12 h, higher = more signal
# [14] = basal CRE-LacZ reporter activity in PC12 – cell-based, unstimulated, primary screen (AID 1145); settings: no forskolin, luminescence, 4.5 h, higher = more signal, called active from +8 up or from −8 down
# [15] = forskolin-driven CRE-LacZ activity in PC12 – cell-based, CRE-LacZ reporter, forskolin-stimulated, primary screen (AID 1146); settings: luminescence, 4.5 h, higher = more signal, called active from +8 up or from −8 down;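 also: PC12 cells with 6xCRE LacZ reporter stimulated by forskolin 10 µM; beta-galactosidase reporter signal reflecting CREB driven transcription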
# [16] = target: Streptavidin (Streptomyces avidinii) (UniProt P22629); assay: compounds binding control protein streptavidin – biophysical, small-molecule microarray, 635/667 nm fluorescence, artefact control for SMM compound annotation, primary screen (AID 1147); settings: higher = more signal;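 also: signal reflects streptavidin binding to arrayed compounds as a control protein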
# Chain of Streptavidin (Streptomyces avidinii) (P22629 whole entry, looked up): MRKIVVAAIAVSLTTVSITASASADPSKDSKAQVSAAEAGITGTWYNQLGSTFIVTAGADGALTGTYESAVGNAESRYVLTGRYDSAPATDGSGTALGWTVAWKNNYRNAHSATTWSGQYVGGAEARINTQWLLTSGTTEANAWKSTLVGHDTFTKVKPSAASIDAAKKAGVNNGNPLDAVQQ
# [17] = probe aInhba binding on compound microarray – biochemical, small-molecule microarray, 635/667 nm fluorescence, primary screen (AID 1148); settings: higher = more signal;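 also: score merges 667nm spot fluorescence with signal-to-noise for antibody binding to printed compounds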
# [18] = target: Torsin-1A (Homo sapiens) (UniProt O14656); assay: TOR1A wild-type binding on microarray – cell lysate, small-molecule microarray, lysate, 635/667 nm, primary screen (AID 1149); settings: COS7 hTOR1A-WT lysate, 635 nm fluorescence, higher = more signal
# Chain of Torsin-1A (Homo sapiens) (O14656 whole entry, looked up): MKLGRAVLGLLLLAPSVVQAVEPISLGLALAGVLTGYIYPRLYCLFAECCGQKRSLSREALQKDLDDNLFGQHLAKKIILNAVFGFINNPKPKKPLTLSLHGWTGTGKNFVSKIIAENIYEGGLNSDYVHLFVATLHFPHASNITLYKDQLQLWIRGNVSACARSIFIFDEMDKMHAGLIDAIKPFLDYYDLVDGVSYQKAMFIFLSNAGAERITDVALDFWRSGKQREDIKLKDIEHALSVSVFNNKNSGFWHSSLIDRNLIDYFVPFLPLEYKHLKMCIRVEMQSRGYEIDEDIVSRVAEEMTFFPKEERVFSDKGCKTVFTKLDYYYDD
# [19] = target: Torsin-1A (Homo sapiens) (UniProt O14656); assay: torsin A mutant lysate binding on microarrays – cell lysate, small-molecule microarray, COS7 lysate, 635/667 nm fluorescence, primary screen (AID 1150); settings: COS7 hTOR1A mutant lysate, 635 nm fluorescence, higher = more signal;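 also: score pools 667 nm emission and signal to noise measuring lysate protein binding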
# [20] = test system: Sonic hedgehog protein (Shh); assay: Sonic hedgehog microarray binding compounds – biochemical, small-molecule microarray, 635/667 nm fluorescence, primary screen (AID 1151); settings: 635 nm fluorescence, higher = more signal;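 also: Shh protein binding to compounds spotted on small-molecule microarray slides; score combines spot fluorescence intensity with signal-to-noise across triplicate slides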
Compound,composite z-score [1],composite z-score [2],composite z-score [3],composite z-score [4],composite z-score [5],composite z-score [6],z-score [7],composite z-score [8],composite z-score [9],z-score [10],composite z-score [11],z-score [12],z-score [13],z-score [14],z-score [15],composite z-score [16],composite z-score [17],composite z-score [18],composite z-score [19],composite z-score [20]
C=CCNC(=O)[C@H]1[C@@H]2C(=O)O[C@@H](c3ccccc3)[C@@H](c3ccccc3)N2[C@@H](c2ccc(OCCO)cc2)[C@]12C(=O)N(C(=O)OCCOC)c1ccccc12,2.75,1.25,0.389,0.962,1.33,1.53,-0.134,0.807,0.789,0.122 (inactive),0.25,-2.05 (inactive),-0.478 (inactive),0.802 (inactive),9.23 (active),0.614,0.0925,0.895,0.497,1.95
COCCCN1C(=O)[C@@]2(Cc3ccccc31)c1ccccc1C(=O)N(Cc1ccccc1C(F)(F)F)[C@H]2c1ccc(CO)cc1,-0.169,0.439,0.521,-0.371,1.26,1.14,0.317,0.469,0.101,-0.259 (inactive),0.16,0.287 (inactive),-0.169 (inactive),-0.581 (inactive),0.255 (inactive),0.147,0.331,-0.0888,-0.0875,0.498
CCC(CC)C(O)C1C=CC2C(=O)N(C)C(=O)C2N1Nc1ccccc1 (stereo not given),1.02,1.08,0.43,0.964,0.895,-0.194,-0.513,0.434,1.1,-0.445 (inactive),0.334,0.667 (inactive),-0.625 (inactive),0.822 (inactive),-0.214 (inactive),1.48,0.288,0.551,0.235,-0.09
COC(=O)C(CC#Cc1ccc2c(c1)[C@]1(C(=O)N2)[C@H](c2ccc(O)cc2)N2[C@H](c3ccccc3)[C@H](c3ccccc3)OC(=O)[C@H]2[C@@H]1C(=O)Nc1nc2ccccc2s1)C(=O)OC,1.8,1.22,0.833,0.96,1.1,1.22,-1.7,1.23,0.471,-1.63 (inactive),0.695,-2.01 (inactive),-1.45 (inactive),1.15 (inactive),-0.5 (inactive),0.458,0.373,1.41,1.21,1.62
C[C@@]1([C@@H](NC(=O)c2ccccc2)c2ccc(-c3ccccc3)cc2)C[C@H]1C1CCCCC1,-1.28,-0.202,0.327,-0.695,-0.548,-1,-0.507,-0.848,0.519,1.32 (inactive),0.367,0.147 (inactive),-0.232 (inactive),0.201 (inactive),0.957 (inactive),1.1,0.333,0.0627,-0.0293,-1.1
C=CC[C@@]1(C(=O)N(C)C)N=C(c2ccc(OCCCO)cc2)O[C@@H]1c1ccccc1N=[N+]=[N-],3.01,1.22,0.489,0.776,1.28,0.26,0.857,0.406,1.33,-9.07 (active),0.554,-2.25 (inactive),0.557 (inactive),0.227 (inactive),-0.825 (inactive),1.28,0.274,0.722,1.03,0.264
CCCCCCC#C[Si](O[C@H](c1ccccc1)c1cn([C@H](CO)Cc2ccccc2)nn1)(C(C)C)C(C)C,0.355,-0.116,-0.074,-1.29,-0.193,-0.489,-0.319,0.65,0.207,0.751 (inactive),-0.193,-0.866 (inactive),-0.235 (inactive),-0.215 (inactive),-0.0183 (inactive),-0.463,-0.128,-1.01,0.211,0.537
CC(C)c1ccc(NN2C(C(O)c3cc(C(F)(F)F)cc(C(F)(F)F)c3)C=CC3C(=O)N(c4ccccc4)C(=O)C32)cc1 (stereo not given),0.444,1.22,0.579,0.975,-0.105,-0.313,-0.731,-0.842,1.13,0.0708 (inactive),-0.0702,-2.86 (inactive),-1.4 (inactive),-0.322 (inactive),0.849 (inactive),0.759,0.0001,-0.283,0.843,-0.254
C=CCOC(=O)[C@@H]1[C@H]2C(=O)O[C@H](c3ccccc3)[C@H](c3ccccc3)N2[C@H](c2ccc(OCCOC(=O)[C@@H]3C[C@@H]4C(=O)N[C@@H](CCCCN(C)C)C(=O)N4[C@@H]3c3ccc(O)cc3)cc2)[C@@]12C(=O)Nc1ccc(I)cc12,1.13,0.799,0.338,0.177,1.2,1.34,-1.78,0.844,0.542,-2.62 (inactive),0.312,-0.768 (inactive),-0.975 (inactive),-0.675 (inactive),0.595 (inactive),0.321,0.0649,0.724,1.84,1.74
